# Choline anaer gr = choline-fed anaerobic bacterial growth inhibition. calls only. 0.2% of 55,000 active. Gram-negative bacterium anaerobic choline minimal medium, absorbance growth; active compounds read low; call rule not given here
# * hit, by the source's call; i = inactive; + = active, no number. This excerpt belongs to a sample that is enriched for hits.
SMILES,Choline anaer gr
Clc1ccc(C(OCCN2CCCCC2)c2ccccc2)cc1 (stereo not given),i
Cc1[nH]c2ccccc2c1/C=C/c1nc2ccccc2c(=O)n1-c1ccccc1,i
C=C1[C@@H](O)[C@@H]2O[C@@]3(CCC2O[C@@H]1[C@@H](O)C[C@H](C)C1O[C@@]2(CCCCO2)CC[C@H]1C)CC[C@H](/C=C/[C@@H](C)[C@@H]1CC(C)=C[C@@]2(O[C@H](C[C@@](C)(O)C(=O)O)CC[C@H]2O)O1)O3 (stereo not given in full),i
CC(C(=O)Nc1ccc(F)cc1)N1C(=O)CN=C(c2ccc(F)cc2)c2c1sc1c2CCCC1 (stereo not given),i
COc1ccc2c(c1)C1(CCN(S(=O)(=O)c3c(C)noc3C)C1)C(=O)N2 (stereo not given),i
CN1CCc2cccc(Cl)c2CC1,+
c1cncc(C2NCCc3c2[nH]c2ccccc32)c1 (stereo not given),i
O=[N+]([O-])C=Cc1ccc2c(c1)OCO2,+
CN1CCN(c2nc3ccccc3nc2Cl)CC1,i
CN1[C@@H]2CC[C@H]1CC(OC1c3ccccc3CCc3ccccc31)C2 (stereo not given in full),i

# Source: PubChem (ICCB-Longwood Screening Facility, Harvard Medical School)
